Our source for the Kd values is article PMC5540273 (PLoS ONE, 2017).

pKd: −log10 of the molar value. A value given as a limit tells only on which side of the number the result lay.
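Note: kd values determined as follow-up on hits from a single-replicate KINOMEscan panel screen.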

One assay relates to CLK3.
A word on the pKd: it is the Kd on a negative log10 scale, so that one unit is a factor of ten. In the case of `COc1ccc(NC(=O)c2ccc(-c3cc(-c4nnc(C)o4)ccc3C)cc2)cc1` [GW595885], the pKd is less than 5.00.

The compound `CSc1nn2c(=O)cc(N3CCOCC3)nc2n1Cc1cccc(Cl)c1Cl` [GSK2347225] showed a negative logarithm of the Kd (pKd) of less than 5.00.

The compound `Nc1nccc2scc(-c3ccc4c(c3)CCN4C(=O)Cc3cc(F)ccc3F)c12` [GSK2587663] gave a pKd of less than 5.00.

With `Nc1nc(-c2cccnc2)c(-c2ccnc3ccccc23)s1` [GW684083], the pKd is less than 5.00.

The subject of another assay is CSF1R.
Consider `COc1cc2c(Nc3cccc(NC(=O)c4ccccc4)c3)ncnc2cc1OCCCN1CCOCC1` [GSK223810], for which the pKd was 6.38.

For the compound `COc1ccc(NC(=O)Nc2ccc(C)c(-c3ccc(C(=O)Nc4ccncc4)cc3)c2)cc1` [GSK1398475], the pKd is 5.74.

`Cn1ccc2ncnc(Oc3ccc(NC(=O)Nc4cccnc4)c(Cl)c3)c21` showed a pKd of 6.54.

With `O=C(NCCCN1CCCC1=O)c1cnc(NCc2cc(Cl)ccc2Cl)nc1NC1CCNCC1`, the pKd was less than 5.00.

`Cc1ccc(NC(=O)c2cccc(C#N)c2)cc1-c1ccc(C(=O)Nc2ccncc2)cc1` [GSK1398463]: the pKd is 6.11.

A further assay has as its system CSNK1A1.
For `Nc1nc(-c2ccccn2)c(-c2ccnc3ccccc23)s1` [GW548057], the pKd is 5.92.

The compound `CNc1nccc(-c2c(-c3ccc(F)cc3)ncn2C2CCN(C)CC2)n1` [SB-222903] showed a pKd of 7.62.

With `CN1CCC(n2cnc(-c3ccc(F)cc3)c2-c2ccnc(NC3CCNCC3)n2)CC1` [SB-229482], the pKd was 6.80.

`CC(C)N1CCC(n2cnc(-c3ccc(F)cc3)c2-c2ccnc(N)n2)CC1` [SB-223132]: the pKd is 7.23.

On to `CCc1nc(-c2cccc(C)c2)c(-c2ccnc(NC(=O)c3ccccc3)c2)s1`, for which the pKd was 5.85.

Compound `Fc1ccc(-c2ncn(CCCNCc3ccccc3)c2-c2ccncc2)cc1` had a pKd of 6.68.

Another assay deals with CSNK1D.
As to `FC(F)(F)c1cc(Nc2nccc(-c3c(-c4ccc(Cl)cc4)nn4ncccc34)n2)ccc1Cl` [GW829351], the pKd is 5.66.

The compound `Nc1nc(-c2ccccn2)c(-c2ccnc3ccccc23)s1` [GW548057] gave a pKd of 5.74.

`CNc1nccc(-c2c(-c3ccc(F)cc3)ncn2C2CCN(C)CC2)n1` [SB-222903] showed a pKd of 8.24.

Regarding `CN1CCC(n2cnc(-c3ccc(F)cc3)c2-c2ccnc(NC3CCNCC3)n2)CC1` [SB-229482], the pKd was 7.05.

As to `CC(C)N1CCC(n2cnc(-c3ccc(F)cc3)c2-c2ccnc(N)n2)CC1` [SB-223132], the pKd is 7.41.

For `CCc1nc(-c2cccc(C)c2)c(-c2ccnc(NC(=O)c3ccccc3)c2)s1`, the pKd was 6.16.

Compound `Fc1ccc(-c2ncn(CCCNCc3ccccc3)c2-c2ccncc2)cc1` had a pKd of 7.33.
